NALP1 inh: NALP1 inflammasome inhibitors in reconstituted yeast, colorimetric, S. cerevisiae, triplicate retest. S. cerevisiae NALP1/ASC/caspase-1 growth, X-gal OD620, 72 h. inhibition, % at 10 µM. 280,000 compounds, 0.61% hits. AID 2071, 2009; in the data active means inhibition mostly above about 24%, no sharp cut-off; inactive means mostly below about 32%
PfHsp90 yeast 2: growth inhibition of PfHsp90-expressing yeast, primary screen, antimalarial PfHsp90 inhibitor project, S. cerevisiae, BacTiter-Glo luminescence, single point, set 2; BacTiter-Glo ATP, 48 h; yeast lacking PDR1 and PDR3 efflux regulators; inhibition, % at 9.4 µM; 310,000 compounds, 0.32% hits;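 active means every replicate shows inhibition above about 80%, whatever the replicate mean, limit read from the data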
SKKanGAS inh: S. pyogenes SKKanGAS growth inhibitors in kanamycin, primary screen, streptokinase expression inhibitor project, SKKanGAS strain, BacTiter-Glo luminescence. 300,000 compounds, 1.3% hits. inhibition, % at 7.5 µM. 6 h. AID 1662, 2009;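 active means mean replicate score, as percent of positive control median, at least 50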;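 further: strain carries kanamycin resistance gene driven by streptokinase promoter and grows in 40 µg/ml kanamycin; loss of luminescence reflects streptokinase promoter inhibition or plain growth inhibition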
tim10-1 inh: growth inhibitors of tim10-1 mutant yeast, primary screen, luminescence, uHTS. inhibition, % at 20 µM. S. cerevisiae tim10-1 ts strain growth, BacTiter-Glo, 24 h. AID 463190, 2010. 330,000 compounds, 2.2% hits;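 active means inhibition of at least 40%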;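 further: mutant grown at 25 °C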
tim23-1 inh: growth inhibitors of tim23-1 mutant yeast, primary screen, luminescence, uHTS; 330,000 compounds, 1.3% hits; inhibition, % at 20 µM; S. cerevisiae tim23-1 growth, BacTiter-Glo luminescence, 24 h;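 active means growth inhibition of the mutant yeast at or above 50%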;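 further: temperature-sensitive mutant grown at 25 °C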
TIM10 inh: growth inhibitors of isogenic TIM10 control yeast, primary screen, counter-screen for tim10-1 yeast inhibitor project, luminescence, uHTS | S. cerevisiae TIM10 strain growth, BacTiter-Glo luminescence, 24 h | 330,000 compounds, 1.4% hits | inhibition, % at 10 µM;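 active means inhibition of 40% or more at the single tested concentration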;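 further: wild-type TIM10 isogenic control strain grown at permissive 25 °C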
Hits are given with their value; 0 = inactive; - = not tested or not shown; + = active, no number. In the library only some 4.8% were active in any assay of this set; here they are far more common.

SMILES	NALP1 inh	PfHsp90 yeast 2	SKKanGAS inh	tim10-1 inh	tim23-1 inh	TIM10 inh
CCC(Oc1ccccc1)C(=O)Nc1ccccc1N1CCCCC1 (stereo not drawn)	0	0	61	0	0	0
COc1ccccc1OC(C)C(=O)N1CC(=O)Nc2ccccc21 (stereo not drawn)	0	0	0	0	0	0
O=C(CCn1cnc(-c2ccccc2)c1-c1ccccc1)N/N=C/c1ccccc1O	0	0	76	0	0	0
CS(=O)(=O)c1nc(-c2ccco2)cc(C(F)(F)F)n1	61	-	0	0	0	0
CCCOc1ccc(/C=C2/C(=O)ON=C2C)cc1OCC	0	0	0	0	0	0
Cc1ccc(Nc2nc(N)c([N+](=O)[O-])c(NCc3ccco3)n2)cc1C	0	0	60	0	0	0
CC(C)CN1C(=S)SC(C)(C)C1n1oc(=O)n(-c2ccc(Cl)cc2)c1=O (stereo not drawn)	0	-	71	0	0	0
COc1ccc(/C=C2/Sc3ccc(C(=O)N4CCc5ccccc5C4)cc3NC2=O)cc1	0	0	102	0	0	0
CC#CC[N+](C)(C)CCCCCCCC	-	0	0	0	0	0
COc1cccc(NC(=O)C(=O)NCCc2ccc(F)cc2)c1	0	0	0	0	0	0
Cc1ccc2nc(-c3ccc(NS(C)(=O)=O)cc3)cc(-c3ccccc3)c2c1	0	137	0	0	0	0
CCOC(=O)C(=CNc1cc(C)nn1-c1ccc(Cl)cc1)C(=O)OCC	0	0	0	0	0	0
CCCCCCOc1ccc(N2C(=O)CC(NCc3ccc(S(N)(=O)=O)cc3)C2=O)cc1 (stereo not drawn)	0	0	0	0	0	0
Cc1cccc(-n2nnc(C(=O)NCc3ccccc3Cl)c2N)c1	27	0	0	0	0	0
Nc1c(-c2ccccc2)nc(Cl)nc1-c1ccccc1	34	-	0	0	0	0
Cc1ccccc1CCNC(=O)C1CCN(S(=O)(=O)c2ccc(-n3cnnn3)cc2)CC1	31	0	0	-	-	-
COc1cc(/C=C(\C#N)C(=O)N2CCOCC2)cc(Br)c1O	0	0	0	0	0	0
CC(C)CN1C(=S)SC(C)(C)C1n1oc(=O)n(-c2ccccc2)c1=O (stereo not drawn)	0	0	0	0	0	0
CCOc1ccc(NC(=O)C2(c3ccc(OC)c(OC)c3)CCCC2)cc1	0	0	0	0	0	0
Cc1ccc(S(=O)(=O)NNC(=O)c2cnn(-c3ccccc3)c2C(F)(F)F)cc1	0	0	0	0	0	0
O=C(O)CCn1c(C(=O)O)cc2sccc21	0	0	0	0	0	0
Cc1ccc(-n2c(O)c(C=Nc3ccccc3-c3n[nH]c(=S)[nH]c3=O)c3ccccc3c2=O)c(C)c1	0	0	73	0	0	0
COc1ccc(NS(=O)(=O)c2ccc3ccccc3c2)c2ncccc12	0	0	94	0	0	0
COc1cccc(/C=C/C(=O)c2ccc[nH]2)c1	41.6	0	0	0	0	0
CCN(CC)S(=O)(=O)c1ccc(C)c(NC(=O)Cn2cnc3cc([N+](=O)[O-])ccc3c2=O)c1	0	0	0	0	0	0
SMILES	NALP1 inh	PfHsp90 yeast 2	SKKanGAS inh	tim10-1 inh	tim23-1 inh	TIM10 inh
O=C(Cc1cccc2ccccc12)N/N=C/c1ccc(O)c([N+](=O)[O-])c1	0	0	0	0	0	0
O=C(Nc1nc(-c2ccc([N+](=O)[O-])cc2)cs1)c1c(F)cccc1F	0	0	0	0	0	0
c1ccc(-c2ccc(CN3CCN(c4ncccn4)CC3)cc2)cc1	0	-	0	0	0	0
O=C(OCc1csc(-c2ccccc2)n1)c1ccccc1O	0	0	50	0	0	0
CN(C)CCCN(C(=O)c1ccc(Br)s1)c1nc2cc3c(cc2s1)OCO3	0	0	0	0	0	0
Cc1ccc(OCC(=O)NNC(=S)NC(=O)C2CC2)c(C)c1	0	104	-	0	0	0
Cc1ccc(OCCSc2nc(NC(C)C)nc(NC(C)C)n2)cc1	0	0	72	0	0	0
N#CCCNC(=O)CCN1CCOCC1	0	0	0	0	0	0
CN(CC(=O)Nc1cccc(F)c1)C(=O)CCN1C(=O)C2CC=CCC2C1=O (stereo not drawn)	-	0	-	0	0	0
CC1Cc2nc(SCC(=O)Nc3nccs3)n(Cc3ccccc3)c(=O)c2S1 (stereo not drawn)	0	0	0	0	0	0
Cc1nn(-c2ccccc2)c(C)c1-c1nnc(-c2c(C)nn(-c3ccccc3)c2C)o1	0	0	57.0	0	0	0
Cc1nnc(SCC(=O)Nc2cc(Cl)ccc2Cl)n1CC1CCCO1 (stereo not drawn)	0	0	0	0	0	0
COc1cc(Cc2cnc(N)nc2N)cc(OC)c1OC	0	0	51	0	0	0
O=C(c1ccco1)N1CCN=C1SCc1cccnc1	0	0	0	0	0	0
Cc1ccc(CNC(=O)c2ccc(N3CCC4(CC3)CC(c3cccc(Br)c3)=NO4)c(NC(=O)c3cccc(C)c3)c2)cc1	-	-	-	0	0	0
CCc1cccc2c(C(=O)COC(=O)/C=C/c3ccc(O)c(OC)c3)c[nH]c12	0	0	50.6	0	0	0
COc1ccc(-n2nnnc2SCC(=O)NC2CCCC2)cc1OC	0	0	0	0	0	0
CC(=O)C1=C(O)C(=O)N(c2ccc(C(=O)O)cc2)C1c1ccc([N+](=O)[O-])cc1 (stereo not drawn)	0	0	0	0	0	0
O=C(Oc1ccc(Cl)c2cccnc12)c1cccnc1	0	112	68	0	0	0
CCn1c(COc2ccccc2C)nnc1SCC(=O)OC	22	-	0	0	0	0
Cc1cc(NC(=O)c2cccs2)n(-c2nc3ccccc3[nH]2)n1	0	0	0	0	0	0
CC1CCc2cc(F)cc3c(=O)c(C(=O)O)cn1c23 (stereo not drawn)	102	0	0	0	0	0
COc1cc2ccccc2cc1C(=O)NC(=S)Nc1ccc(C(=O)O)cc1	0	0	54	0	0	0
N/C(=N\OC(=O)CCCc1ccccc1)c1ccc(Br)cc1	0	0	0	0	0	0
CC(=O)c1cc(F)c(N2CCOCC2)cc1C	44	0	0	0	0	0
Oc1c(Cl)cc(CN2CCCCC2)c2cccnc12	0	0	0	0	0	0
O=C(C1=C(O)C(=O)N(c2ccccc2)C1c1ccc([N+](=O)[O-])cc1)c1cccs1 (stereo not drawn)	0	0	59	0	0	0

Compound activity from PubChem BioAssay.
